HSF1 inhib: HSF1 inhibitors in luciferase reporter cells, primary screen, cell-based, NIH3T3, luminescence; NIH3T3-HGL HSE-luciferase, MG132-induced, luminescence 8 h; active compounds read low; activity change, negative = inhibition, % at 7.5 µM (by protocol); 0.77% of 300,000 active; AID 2098, 2009;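 active = more than half of replicate wells show activity change below -50%, luminescence cut by over half; inconclusive = some wells, but at most half, below -50%; inactive = no replicate well below -50%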;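 also: luciferase reports HSF-1 transcriptional activity via heat shock element; 0% = median of DMSO wells and -100% = zero luminescence signal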
ARNT-TACC3 inh: disruptors of ARNT/TACC3 protein interaction, primary screen, biochemical, AlphaScreen, single concentration. Transforming acidic coiled-coil-containing protein 3 (Homo sapiens), Q9Y6A5. AlphaScreen His-ARNT PAS-B/GST-TACC3 binding, luminescence; TACC3 fragment carries E629A point mutation. inhibition, % at 9.99 µM. 0.66% of 390,000 active. AID 623870, 2012;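 active = mean inhibition of replicates at least 50% and at least half of replicates each reaching 50%; inconclusive = half or more replicates reach 50% but mean below 50%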;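 also: 0% = complete ARNT plus TACC3 wells and 100% = ARNT alone without TACC3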
HSP90 inh: HSP90 inhibitors, primary screen, cell lysate, luminescence; 0.91% of 290,000 active; Heat shock protein HSP 90 (rabbit reticulocyte lysate; luciferase refolding); Rabbit reticulocyte lysate, luciferase refolding luminescence, 3 h; inhibition, % at 5.6 µM;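 active = inhibition above the screen-wide mean plus 3 SD, computed separately per campaign, cut at about 16% in these data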;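 also: 0% = DMSO wells and 100% = 60 µM geldanamycin wells; inhibitors lower the luminescence because luciferase stays unfolded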
HSF1 activator: HSF-1 activators, primary screen, NIH3T3-HGL cells, MG132 stress, luminescence, single point. activation, % at 9 µM. AID 504408, 2011. 1.7% of 300,000 active. NIH3T3-HGL HSF-1 luciferase reporter, 8 h; 100% = twice DMSO control signal;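 active = mean replicate activation of at least 50% with a set share of replicates each reaching 50%; inconclusive = only one of those two conditions met; inactive = mean below 50% and too few replicates reaching it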;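 also: 0% = median of the neutral control wells and 100% = twice that signal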
HIF activator: HIF pathway transcriptional activators, primary screen, cell-based, U2OS HRE-luciferase, luminescence. U2OS HRE-luciferase reporter; normalized: DMSO 0%, desferrioxamine 100%. activation, % at 7.5 µM (by protocol). 0.32% of 300,000 active. AID 1910, 2009;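 active = mean activation of at least 10% of the iron chelator positive control signal, with at least half of replicates also reaching 10%; inconclusive = mean and replicate majority disagree about reaching 10%; inactive = mean and most replicates under 10%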
Active calls of the source: *; ? = inconclusive; nt = not tested or not shown. Compounds with a hit are over-represented: about 3.1% of the library has one in this group of screens.

SMILES	HSF1 inhib	ARNT-TACC3 inh	HSP90 inh	HSF1 activator	HIF activator
O=C(Nc1cccc2cccnc12)c1ccccc1Cl	49.9	nt	nt	90.8*	0.5
CC(=O)N[C@H]1CC[C@@H](CCNC(=O)C2CCCC2)O[C@@H]1CO	nt	-8.1	nt	nt	nt
O=C(O)c1ccccc1OC(C(=O)Nc1cc(Cl)cc(Cl)c1)c1ccccc1 (stereo not drawn)	13.9	0.6	5.2	57.7*	-0.3
CCOC(=O)c1cnc(-n2[nH]c(C)c(Cc3ccccc3)c2=O)[nH]c1=O	-2.2	74.9*	-1.6	-10.1	0.3
COCCNC(=O)C[C@@H]1CC[C@H]2[C@H](COc3ccc(NC(=O)C4CCCC4)cc3C(=O)N2C)O1	nt	15.4	nt	nt	nt
C[C@H](CO)N1C[C@H](C)[C@H](CN(C)S(=O)(=O)c2ccccc2F)Oc2ncc(C#Cc3ccccc3F)cc2C1=O	nt	-9.6	nt	nt	nt
O=C(Nc1cccc(Cl)c1)N1C[C@H]2[C@@H](c3ccccc31)[C@H](CO)N2Cc1ccncc1	nt	0.9	nt	nt	nt
Clc1ccc2nc(CSCc3ccccc3)cn2c1	31.5	0.3	-0.5	37.3	1.6
O=C(Nc1ccc2oc(=O)ccc2c1)c1ccc2ccccc2c1	17.2	-0.2	0.2	59.9*	2.7
O=C(Nc1ccccn1)c1ccc2ccccc2n1	37.2	-25.5	4.9	74.3*	4.0
COc1ccc(N/C=C2\C(=O)CCc3c2oc2cc(Cl)c(O)c(Cl)c32)cc1	40.8	-0.6	3.5	61.8*	-24.5
CCCCc1ccc(-c2ccc(Br)cc2)nc1	21.3	-2.7	2.5	57.8*	1.2
N/C(=N\OC(=O)c1ccc2c(c1)OCO2)c1cccc([N+](=O)[O-])c1	50.4	nt	-5.4	58.6*	1.1
O=C(Nc1nc(-c2ccc(Cl)s2)cs1)c1cccs1	20.5	-7.5	0.0	41.9	1.6
COc1ccc(CNC(=O)c2cnc3scc(C)n3c2=O)cc1	-70.4*	-7.7	-3.6	-78.2	0.0
COC(=O)c1ccc2nc(-c3ccc(S(C)(=O)=O)cc3)cn2c1	7.1	-3.4	0.7	8.2	1.9
COc1ccc(-c2nc3cc(C)ccn3c2NCc2ccc3c(c2)OCO3)cc1	21.2	22.8	1.3	54.6*	2.1
CN1CCN(C(c2cccnc2)c2ccc3cccnc3c2O)CC1 (stereo not drawn)	-1.9	67.8*	1.8	-8.8	3.2
CC(=O)c1cccc(NC(=O)C2CC(=O)N(CCc3ccccc3)C2)c1 (stereo not drawn)	-59.2*	-1.0	-6.5	-68.1	-0.6
CCC(=O)N1CC[C@@H]2[C@H]1c1cc(-c3ccccc3F)ccc1N(C)[C@@H]2CO	nt	2.6	nt	nt	nt
COc1ccc(S(=O)(=O)/N=C2/NC(=O)/C(=C\c3cc(OC)c(OC)cc3[N+](=O)[O-])S2)cc1	1.8	8.6	-1.1	6.0	0.1
CCOC(=O)c1sc(NC(=O)OC)c(C(=O)OC)c1C	-4.1	1.7	-0.3	6.0	0.0
Cc1ccc(C)c(S(=O)(=O)N2CCN(CC(=O)Nc3cc(C)on3)CC2)c1	39.9	-4.4	-1.3	71.1*	0.1
CCNC(=O)C[C@H]1CC[C@H]2[C@H](COc3ccc(NC(=O)Nc4cccc(OC)c4)cc3C(=O)N2C)O1	nt	5.3	nt	nt	nt
COc1cccc(-c2nc(CS(=O)(=O)CC(=O)NCCC(C)C)c(C)o2)c1	-3.2	-1.9	1.0	18.4	0.0
SMILES	HSF1 inhib	ARNT-TACC3 inh	HSP90 inh	HSF1 activator	HIF activator
C[C@H](NC(=O)OC(C)(C)C)C(=O)N/N=C/c1cccc2nccnc12	nt	26.6*	5.3	nt	nt
Cc1ccc(/C=C(\CCC(=O)O)c2nc3ccccc3s2)cc1[N+](=O)[O-]	12.2	-2.8	-5.4	44.9	0.2
COc1cccc(-c2ccc([C@@H]3[C@@H](C#N)N(C(=O)Cc4ccccc4)[C@@H]3CO)cc2)c1	nt	0.5	nt	nt	nt
CCn1c(SCC(=O)Nc2ccc3c(c2)OCCO3)nnc1-c1ccccn1	-3.8	27.1	6.4	-7.6	0.3
CCCN1[C@@H]2c3ccc(-c4ccccc4)c(=O)n3C[C@@H]2[C@@H](CO)[C@@H]1C(=O)OC	nt	0.0	nt	nt	nt
O=C(C[C@H]1CC[C@@H](NC(=O)CN2CCOCC2)[C@@H](CO)O1)NC1CCCCC1	nt	-15.7	nt	nt	nt
COC(=O)c1ccc(COc2ccc3c4c(c(=O)oc3c2)CCC4)o1	4.5	1.6	13.1	15.3	1.9
CCOC(=O)C1=C(C)N(CCC(=O)O)C(=O)NC1c1ccccc1Cl (stereo not drawn)	-77.0*	-0.7	nt	-82.2	-0.2
COCC(=O)NC[C@H]1N[C@H](CO)[C@H]1c1ccc(C2=CCCC2)cc1	nt	-1.2	nt	nt	nt
O=C(CSc1ncn[nH]1)c1cccc([N+](=O)[O-])c1	77.3	nt	2.0	126.6*	-0.3
Cc1cc(SCC(=O)Nc2ncc(Cl)cc2Cl)nc2ccccc12	31.5	-4.8	6.4	54.4*	-32.3
C[C@@H]1CN([C@H](C)CO)C(=O)Cc2cc(NC(=O)Cc3cn(C)c4ccccc34)ccc2O[C@H]1CN(C)C(=O)Nc1ccc2c(c1)OCO2	nt	-23.8	nt	nt	nt
Oc1ccc(F)c2cccnc12	9.0	21.1	1.4	7.7	0.0
Cc1cc(C(=O)N/N=C/c2cc(N=Nc3ccccc3)ccc2O)n[nH]1	-3.3	0.9	0.7	-1.3	18.7*
Cc1cc(NC(=O)CSc2nnc(CNC(=O)c3ccc(C(C)(C)C)cc3)o2)no1	1.9	47.1*	2.8	2.7	-0.4
C[C@@H]1CCCCO[C@@H](CN(C)C(=O)Cc2ccccc2)[C@@H](C)CN([C@H](C)CO)C(=O)c2cc(NC(=O)CCC(F)(F)F)ccc2O1	nt	1.2	nt	nt	nt
C[C@H](CO)N1C[C@H](C)[C@@H](CN(C)C)Oc2cc(C#Cc3cccnc3)ccc2S1(=O)=O	nt	-8.7	nt	nt	nt
Oc1ccc(Cl)cc1N=Cc1sc2ccccc2c1Cl	11.9	1.0	63.7*	45.0	0.2
O=C(Nc1cccc(NC(=O)c2ccccc2Cl)c1)c1ccc([N+](=O)[O-])o1	54.5	-2.4	1.5	97.5*	-1.5
CO[C@H]1CN(C)C(=O)c2ccc(NC(=O)C3CC3)cc2OC[C@@H](C)N(C(=O)c2ccccc2F)C[C@H]1C	nt	-0.6	nt	nt	nt
CC(C)CCN=CC1=C(O)CC(c2ccccc2)CC1=O (stereo not drawn)	27.9	-10.0	-2.8	66.8*	0.2
Cc1csc2ncc(C(=O)NCc3ccco3)c(=O)n12	-3.8	2.8	1.3	0.5	0.0
C[C@H](NC(=O)C[C@H]1CC[C@@H](NC(=O)CN2CCOCC2)[C@@H](CO)O1)c1ccccc1	nt	1.8	nt	nt	nt
Cc1cc(C(=O)N/N=C/c2c(C)[nH]n(-c3ccccc3)c2=O)n[nH]1	8.0	84.3*	1.7	9.0	0.0
Nc1cc(N)nc(SCCOc2ccccc2F)n1	43.1	0.9	4.5	66.4*	1.2
COc1ccc2ccccc2c1C1CC(=O)N2CN(C3CCCCC3)CSC2=C1C#N (stereo not drawn)	-53.7*	10.3	-2.7	-63.6	-0.3
Cc1ccc([N+](=O)[O-])cc1N=Nc1c(-c2ccc([N+](=O)[O-])cc2)[nH]n(C(N)=S)c1=O	19.2	-1.0	1.5	55.7*	0.8

From PubChem
